Assay results as given in PubChem BioAssay (NCI).
About 83,000 compounds went through this panel and 20% of them were active in at least one assay; those are over-represented in the sample as a whole.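 In brief: 96-well plates, 48 h treatment, single concentration, percent growth endpoint.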 A number with no mark means an inactive call. Activity calls are given as the source filed them. Rule for the calls: active = growth percent below 10; inactive = the rest.

test system: MDA-MB-468 breast; experiment: NCI-60 one-dose screen, 48 h (100 = growth as untreated, 0 = no growth, -100 = all killed); conditions: 10 µM unless noted

Structure (SMILES) | growth
Cc1ccc(NCc2cn(-c3ccc(C(=O)O)cc3)nc2-c2ccc(C(=O)O)cc2)cc1 | 120%
NC1CCN(c2nc(Nc3cccc(C(F)(F)F)c3)c3c(=O)[nH]ccc3n2)CC1 | -77.2% (active)
COc1cc(CNC(=O)Cc2ccccc2)ccc1OCc1cn(-c2ccc(F)cc2)nn1 | 99.8%
O=C(NS(=O)(=O)c1ccccc1)n1cc(-c2ccncc2)c(-c2cc(O)cc(Cl)c2)n1 | 98.4%
C[N+](C)(CCOC(c1ccccc1)c1ccccc1)CC(=O)OCc1ccccc1 | 100%
CN1CCN(/C=C2\CC(C(=O)NCc3ccc(Cl)cc3Cl)NC2=O)CC1 (configuration not stated) | 103%
O=C1NN(C(=O)c2ccc(Cl)cc2)C(c2ccccc2)=N/C1=C\c1cn(-c2ccccc2)nc1-c1ccccc1 | 81.9%
COc1ccc(/C=N/NC(=O)c2[nH]c3ccc(Br)cc3c2-c2ccccc2)s1 | -24% (active)
Cc1ccc(S(=O)(=O)O)c(C)c1 | 107%
Cc1cc(=NO)cc(C)n1O | 98.1%
COc1c(Cl)c2c(c(OC)c1OC)-c1ccc(SC)c(=O)cc1[C@@H](NC(=O)OCC(F)(F)F)CC2 | -15.5% (active)
O=C(C[n+]1ccccc1)c1ccc2ccccc2c1 | 88.1%
CN1CCN(Cc2ccc(NC(=O)c3[nH]ncc3Nc3ccnc4ccsc34)cc2)CC1 | 18.5%
COc1cc(-c2nc(C(=O)NCC(=O)O)nn2-c2ccc(Cl)cc2)cc(OC)c1OC | 113%
O=C1Nc2ccc3c(c2/C1=C\c1cc2c(cc1Br)OCO2)OCO3 | -11.9% (active)
O=C1C2=C(CCN(Cc3ccccc3)C2)N2CCN=C2N1Cc1ccc(F)cc1F | 5.49% (active)
O=C(Cc1ccc(F)c(F)c1)Nc1cc(C2(C(F)(F)F)CC2)nn1Cc1ccccc1 | -33.1% (active)
COc1ccc(/C=C(/C#N)n2nnc3cccc(F)c32)cc1 | -5.27% (active)
C/C(=N\O)c1ccc(NC(=O)CSc2nnc(-c3cc(-c4ccc(S(N)(=O)=O)cc4)nc4ccccc34)n2-c2ccccc2)cc1 | 63.1%
O=C(Nc1ccc2c(c1)OCO2)C(=O)c1c[nH]c2cc(F)ccc12 | 74.5%
COc1cc(/C=C\c2cc(/C=C\c3ccc(O)c(OC)c3)n(C(=O)COc3ccc(Cl)cc3Cl)n2)ccc1O | 12.5%
Cc1ccc(C(=O)NN2C(=O)CSC2c2ccc(Cl)cc2)cn1 (configuration not stated) | 110%
CC(=O)[C@H]1CC[C@H]2[C@@H]3CC[C@@H]4CC=C(C=O)C[C@]4(C)[C@H]3CC[C@]12C | 99.4%
NS(=O)(=O)c1ccc(-n2nc(C(=O)N/N=C\c3ccc(F)cc3)cc2-c2ccc(Br)cc2)cc1 | 73.9%
O=C(NCCNc1nccc(Nc2ccc(S(=O)(=O)Nc3ccccn3)cc2)n1)c1cccc([N+](=O)[O-])c1 | 105%
CCNC(=O)N1CCc2cc(OC)c(OCCc3ccc(OC)nc3)cc2C1c1ccc(C)cc1C (configuration not stated) | 8.04% (active)
CC1(C)CCc2cc(-c3ccn(S(=O)(=O)c4ccc(Cl)cc4)n3)ccc2O1 | 48.9%
